# From article PMC7826789 (International Journal of Molecular Sciences, 2021)
# Columns and labels:
# Settings in all cases: Compound Concentration (nM):1000
# MAST1 = tested on: MAST1
# MEK1 = tested on: T1, MEK1
# T1 construct: gene MAP2K1
# MEK2 = tested on: T2, MEK2
# T2 construct: gene MAP2K2
# MEK3 = tested on: T3, MEK3
# T3 construct: gene MAP2K3
# MEK4 = tested on: T4, MEK4
# T4 construct: gene MAP2K4
# MEK5 = tested on: T5, MEK5
# T5 construct: gene MAP2K5
# MEK6 = tested on: T6, MEK6
# T6 construct: gene MAP2K6
# MELK = tested on: MELK
# MERTK = tested on: MERTK
# MET(M1250T) = tested on: MET(M1250T)
# MET(Y1235D) = tested on: MET(Y1235D)
# MET = tested on: MET
# MINK = tested on: T7, MINK
# T7 construct: gene MINK1
# MKK7 = tested on: T8, MKK7
# T8 construct: gene MAP2K7
# MKNK1 = tested on: MKNK1
# MKNK2 = tested on: MKNK2
# MLCK = tested on: T9, MLCK
# T9 construct: gene MYLK3
# MLK1 = tested on: T10, MLK1
# T10 construct: gene MAP3K9
# MLK2 = tested on: T11, MLK2
# T11 construct: gene MAP3K10
# MLK3 = tested on: T12, MLK3
# T12 construct: gene MAP3K11
# 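Also: KINOMEscan scanMAX binding as percent activity remaining versus control; lower means stronger binding.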
SMILES,Percent Control (MAST1),Percent Control (MEK1),Percent Control (MEK2),Percent Control (MEK3),Percent Control (MEK4),Percent Control (MEK5),Percent Control (MEK6),Percent Control (MELK),Percent Control (MERTK),Percent Control (MET(M1250T)),Percent Control (MET(Y1235D)),Percent Control (MET),Percent Control (MINK),Percent Control (MKK7),Percent Control (MKNK1),Percent Control (MKNK2),Percent Control (MLCK),Percent Control (MLK1),Percent Control (MLK2),Percent Control (MLK3)
CCS(=O)(=O)c1ccc(OC)c(Nc2ncc(-c3cccc(F)c3)o2)c1 [GW621970X],93%,93%,92%,76%,100%,4.1%,82%,86%,67%,100%,100%,100%,72%,100%,70%,100%,100%,100%,95%,100%
COc1ccccc1-c1cc(/C=C2\C(=O)Nc3ncc(Br)cc32)cc(Br)c1O [GW442130X],85%,74%,82%,72%,86%,64%,76%,94%,95%,96%,100%,92%,93%,100%,100%,100%,100%,99%,100%,100%
CC(C)COC(=O)c1ccc2c(c1)/C(=C/Nc1ccc(S(N)(=O)=O)cc1)C(=O)N2 [GW416981X],100%,95%,92%,68%,100%,21%,83%,6.4%,100%,92%,94%,100%,37%,100%,100%,100%,100%,100%,96%,100%
COc1cc(N2CCN(C(C)C)CC2)ccc1Nc1nc(Nc2ccc(F)cc2C(=O)NC[C@@H](O)CO)c2cc[nH]c2n1 [GSK1392956A],43%,100%,100%,23%,77%,96%,67%,57%,77%,78%,100%,100%,80%,100%,61%,97%,96%,100%,100%,100%
NS(=O)(=O)c1ccc(N/N=C2\C(=O)Nc3ccc(C(=O)NCc4ccncc4)cc32)cc1 [GW300657X],33%,100%,100%,41%,87%,48%,79%,35%,69%,82%,91%,100%,34%,93%,56%,78%,45%,89%,99%,100%
NS(=O)(=O)c1ccc(N/N=C2\C(=O)Nc3ccc(-c4cnco4)cc32)cc1 [GW276655],75%,91%,92%,52%,84%,70%,72%,97%,60%,63%,100%,94%,3.8%,93%,93%,71%,19%,73%,64%,96%
Cl.O=S1CCN(Cc2ccc(-c3ccc4ncnc(Nc5ccc(OCc6ccccc6)c(F)c5)c4c3)o2)CC1 [GW576924A],65%,83%,93%,100%,98%,12%,91%,95%,60%,100%,100%,100%,89%,51%,82%,100%,100%,100%,100%,100%
O=C1Nc2ccc(C(=O)c3ccco3)cc2C1=Cc1cc(Cl)c(O)c(Cl)c1 [GW406108X],64%,76%,91%,16%,32%,72%,72%,78%,100%,59%,100%,67%,13%,78%,72%,89%,100%,97%,100%,95%
Cc1cc(O)cc(C)c1/C=C/c1cncc(C(N)=O)c1 [GW435821X],100%,81%,89%,100%,100%,5.3%,100%,95%,100%,100%,100%,100%,87%,100%,69%,31%,100%,100%,56%,100%
COC(=O)Nc1nc2ccc(Oc3ccc(NC(=O)Nc4cc(C(F)(F)F)ccc4F)cc3)cc2s1.Cl [GW693917A],41%,76%,78%,100%,96%,15%,98%,72%,6.9%,19%,6.6%,33%,79%,97%,45%,31%,99%,97%,85%,100%
NS(=O)(=O)c1ccc(Nc2ncc(-c3ccccc3)o2)cc1 [GW572399X],100%,100%,100%,30%,86%,59%,65%,100%,100%,100%,100%,100%,40%,100%,39%,53%,100%,100%,100%,100%
CCn1c(-c2nonc2N)nc2c(C#CC(C)(C)O)nc(OCCNC)cc21.Cl [GSK949675],51%,100%,100%,40%,100%,100%,80%,45%,80%,100%,100%,97%,100%,100%,98%,100%,100%,100%,100%,100%
Cl.O=C(Nc1ccc(Oc2ccc3[nH]c(NC(=O)c4ccco4)nc3c2)cc1)Nc1cc(C(F)(F)F)ccc1F [GW683134A],98%,96%,99%,83%,100%,19%,73%,82%,0.2%,27%,6.6%,17%,99%,100%,48%,12%,100%,64%,82%,67%
CN(C)CCNC(=O)Nc1ccc(N(C)c2ccnc(Nc3ccc(CS(C)(=O)=O)cc3)n2)cc1.Cl [GW830900A],57%,86%,77%,58%,75%,1.9%,100%,56%,91%,22%,57%,21%,59%,100%,100%,53%,100%,97%,99%,100%
C/C(Nc1ccc(S(N)(=O)=O)cc1)=C1/C(=O)Nc2ccccc21 [GW335962X],77%,75%,81%,76%,39%,70%,74%,87%,100%,91%,100%,72%,2.8%,91%,74%,100%,69%,77%,75%,98%
COc1ccc2[nH]c3c4[nH]c5ccc(OC)cc5c4c4c(c3c2c1)C(=O)NC4=O [GW296115X],45%,70%,59%,46%,91%,0.7%,97%,43%,19%,88%,76%,78%,1.7%,88%,92%,54%,16%,2.2%,83%,5.6%
COc1cc(/C=N/Nc2ncnc3[nH]ncc23)ccc1O [GW578748X],78%,78%,83%,79%,94%,0.5%,83%,15%,100%,84%,83%,100%,39%,100%,78%,38%,90%,66%,51%,43%
Cl.c1ccc(Cc2nc3ccc(Nc4ncnc5ccccc45)cc3[nH]2)cc1 [GR269666A],100%,100%,100%,100%,100%,2.6%,92%,100%,100%,100%,91%,100%,92%,100%,86%,100%,100%,100%,100%,91%
COc1cc2ncn(-c3cc(O[C@H](C)c4ccccc4Cl)c(C(N)=O)s3)c2cc1OC [GSK237701A],96%,90%,90%,100%,91%,59%,84%,81%,28%,81%,71%,78%,55%,97%,73%,77%,97%,64%,95%,92%
O=C(Nc1n[nH]c2nc(-c3ccc(O)cc3)c(Br)cc12)C1CC1 [SB-725317],84%,100%,100%,75%,100%,28%,98%,100%,100%,100%,100%,100%,42%,100%,49%,90%,67%,100%,100%,100%
